# Measured values: PubChem BioAssay AID1159580 (chemical genetic matrix, 2015)
# Values joined by “and” are separate entries in the source; they are usually repeats but may differ in a detail not shown here. Equal values may be shown once. Screen size: about 5,500 compounds; about 2,000 (36%) were called active. Another 18% or so got no clear call; they are omitted. Cut-off read from the data, not from the text of the source: active = normalized growth mostly below about 0.91 (no sharp cut-off); inconclusive = no clear call, values can overlap the other calls; inactive = mostly above about 0.92. This is one part of the list.
# Assay: chemical genetic growth profiling, strain panel (AID 1159580);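 note: tested at 20 µM; growth read once vehicle control cultures reached saturation at 30 °C; 1 = growth at the plate median or of vehicle wells; lower values mean less growth of the strain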
# Conditions: S. cerevisiae deletion strains, growth OD
compound,measurement,setting,value
COC(=O)C1=C(C)NC(C)=C(C(=O)OC)C1c1ccccc1[N+](=O)[O-],normalized growth,"locus YAL021C, strain ccr4, stronger effect = lower value",0.829 (active)
same,normalized growth,"locus YAL026C, strain drs2, stronger effect = lower value",0.812 (active)
same,normalized growth,"locus YAL030W, strain snc1, stronger effect = lower value",0.896 (active)
same,normalized growth,"locus YAL040C, strain CLN3, stronger effect = lower value",0.993 (inactive)
same,normalized growth,"locus YBL061C, strain skt5, stronger effect = lower value",0.9 (active)
same,normalized growth,"locus YBR009C, strain hhf1, stronger effect = lower value",0.863 (active)
same,normalized growth,"locus YBR021W, strain FUR4, stronger effect = lower value",0.996 (inactive)
same,normalized growth,"locus YBR023C, strain chs3, stronger effect = lower value",0.91 (active)
same,normalized growth,"locus YBR171W, strain sec66, stronger effect = lower value",0.975 (inactive)
same,normalized growth,"locus YBR229C, strain ROT2, stronger effect = lower value",0.998 (inactive)
same,normalized growth,"locus YBR231C, strain swc5, stronger effect = lower value",0.836 (active)
same,normalized growth,"locus YBR279W, strain paf1, stronger effect = lower value",0.887 (active)
same,normalized growth,"locus YCL011C, strain gbp2, stronger effect = lower value",0.907 (active)
same,normalized growth,"locus YCL016C, strain dcc1, stronger effect = lower value",0.943 (inactive)
same,normalized growth,"locus YCL029C, strain bik1, stronger effect = lower value",0.97 (inactive)
same,normalized growth,"locus YCL061C, strain MRC1 (second series), stronger effect = lower value",0.829 (active)
same,normalized growth,"locus YCL061C, strain MRC1, stronger effect = lower value",0.933 (inactive)
same,normalized growth,"locus YCL069W, strain vba3, stronger effect = lower value",0.947 (inactive)
same,normalized growth,"locus YCR088W, strain abp1, stronger effect = lower value",0.955 (inactive)
same,normalized growth,"locus YDL005C, strain med2, stronger effect = lower value",0.974 (inactive)
same,normalized growth,"locus YDL035C, strain GPR1, stronger effect = lower value",0.725 (active)
same,normalized growth,"locus YDL040C, strain nat1, stronger effect = lower value",0.98 (inactive)
same,normalized growth,"locus YDL074C, strain BRE1, stronger effect = lower value",0.905 (inactive)
same,normalized growth,"locus YDL101C, strain DUN1, stronger effect = lower value",1.01 (inactive)
same,normalized growth,"locus YDL134C, strain PPH21, stronger effect = lower value",0.783 (active)
same,normalized growth,"locus YDL185W, strain tfp1, stronger effect = lower value",0.938 (inactive)
same,normalized growth,"locus YDL192W, strain arf1, stronger effect = lower value",0.85 (active)
same,normalized growth,"locus YDR001C, strain nth1, stronger effect = lower value",0.975 (inactive)
same,normalized growth,"locus YDR069C, strain doa4, stronger effect = lower value",0.719 (active)
same,normalized growth,"locus YDR101C, strain arx1, stronger effect = lower value",0.963 (inactive)
same,normalized growth,"locus YDR137W, strain rgp1, stronger effect = lower value",0.953 (inactive)
same,normalized growth,"locus YDR159W, strain sac3, stronger effect = lower value",0.918 (inactive)
same,normalized growth,"locus YDR162C, strain NBP2, stronger effect = lower value",0.388 (active)
same,normalized growth,"locus YDR195W, strain ref2",0.999 (inactive)
same,normalized growth,"locus YDR297W, strain sur2, stronger effect = lower value",0.854 (active)
same,normalized growth,"locus YDR318W, strain mcm21, stronger effect = lower value",0.827 (active)
same,normalized growth,"locus YDR334W, strain swr1, stronger effect = lower value",0.904 (inactive)
same,normalized growth,"locus YDR335W, strain msn5, stronger effect = lower value",0.969 (inactive)
same,normalized growth,"locus YDR363W, strain ESC2, stronger effect = lower value",0.992 (inactive)
same,normalized growth,"locus YDR388W, stronger effect = lower value",0.933 (inactive)
same,normalized growth,"locus YDR392W, strain spt3, stronger effect = lower value",0.73 (active)
same,normalized growth,"locus YDR502C, strain sam2, stronger effect = lower value",0.876 (active)
same,normalized growth,"locus YEL003W, strain gim4, stronger effect = lower value",0.895 (active)
same,normalized growth,"locus YEL037C, strain rad23, stronger effect = lower value",0.934 (inactive)
same,normalized growth,"locus YEL061C, strain CIN8 (second series), stronger effect = lower value",0.966 (inactive)
same,normalized growth,"locus YEL061C, strain CIN8, stronger effect = lower value",0.918 (active)
same,normalized growth,"locus YER002W, strain NOP16, stronger effect = lower value",1 (inactive)
same,normalized growth,"locus YER015W, strain faa2, stronger effect = lower value",0.828 (active)
same,normalized growth,"locus YER016W, strain bim1, stronger effect = lower value",0.944 (inactive)
same,normalized growth,"locus YER110C, stronger effect = lower value",1 (inactive)
same,normalized growth,"locus YER111C, strain swi4, stronger effect = lower value",0.94 (inactive)
same,normalized growth,"locus YER155C, strain BEM2 (second series), stronger effect = lower value",0.987 (inactive)
same,normalized growth,"locus YER155C, strain BEM2, stronger effect = lower value",1.01 (inactive)
same,normalized growth,"locus YER167W, strain BCK2, stronger effect = lower value",0.894 (active)
same,normalized growth,"locus YFR010W, strain ubp6, stronger effect = lower value",0.864 (active)
same,normalized growth,"locus YGL078C, strain dbp3, stronger effect = lower value",0.978 (inactive)
same,normalized growth,"locus YGL086W, strain mad1, stronger effect = lower value",0.799 (active)
same,normalized growth,"locus YGL167C, strain pmr1, stronger effect = lower value",0.916 (inactive)
same,normalized growth,"locus YGL173C, strain kem1, stronger effect = lower value",0.729 (active)
same,normalized growth,"locus YGL227W, strain vid30, stronger effect = lower value",0.988 (inactive)
same,normalized growth,"locus YGL240W, strain doc1, stronger effect = lower value",0.96 (inactive)
same,normalized growth,"locus YGL248W, strain PDE1, stronger effect = lower value",0.787 (active)
same,normalized growth,"locus YGL253W, strain hxk2, stronger effect = lower value",0.878 (active)
same,normalized growth,"locus YGR078C, strain PAC10, stronger effect = lower value",0.991 (inactive)
same,normalized growth,"locus YGR135W, strain pre9, stronger effect = lower value",0.799 (active)
same,normalized growth,"locus YGR252W, strain gcn5, stronger effect = lower value",0.997 (inactive)
same,normalized growth,"locus YHR013C, strain ard1, stronger effect = lower value",0.83 (active)
same,normalized growth,"locus YHR027C, strain rpn1, stronger effect = lower value",0.734 (active)
same,normalized growth,"locus YHR030C, strain SLT2, stronger effect = lower value",0.891 (active) and 0.969 (inactive)
same,normalized growth,"locus YHR079C, strain IRE1 (second series), stronger effect = lower value",0.957 (inactive)
same,normalized growth,"locus YHR079C, strain IRE1, stronger effect = lower value",0.956 (inactive)
same,normalized growth,"locus YHR094C, strain hxt1, stronger effect = lower value",0.974 (inactive)
same,normalized growth,"locus YHR129C, strain ARP1, stronger effect = lower value",0.903 (active)
same,normalized growth,"locus YHR142W, strain chs7, stronger effect = lower value",0.894 (inactive)
same,normalized growth,"locus YHR200W, strain rpn10, stronger effect = lower value",0.88 (active)
same,normalized growth,"locus YIL066C, strain RNR3, stronger effect = lower value",0.609 (active)
same,normalized growth,"locus YIL073C, strain SPO22, stronger effect = lower value",0.319 (active)
same,normalized growth,"locus YIL125W, strain kgd1, stronger effect = lower value",0.948 (inactive)
same,normalized growth,"locus YIR030C, strain dcg1, stronger effect = lower value",0.992 (inactive)
same,normalized growth,"locus YJL092W, strain hpr5, stronger effect = lower value",0.945 (inactive)
same,normalized growth,"locus YJL095W, strain BCK1 (second series), stronger effect = lower value",0.933 (inactive)
same,normalized growth,"locus YJL095W, strain BCK1, stronger effect = lower value",1 (inactive) and 0.958 (inactive)
same,normalized growth,"locus YJL115W, strain asf1, stronger effect = lower value",0.969 (inactive)
same,normalized growth,"locus YJL129C, strain trk1, stronger effect = lower value",0.89 (inactive)
same,normalized growth,"locus YJL134W, strain LCB3, stronger effect = lower value",0.963 (inactive)
same,normalized growth,"locus YJL154C, strain vps35, stronger effect = lower value",0.962 (inactive)
same,normalized growth,"locus YJL164C, strain tpk1, stronger effect = lower value",0.743 (active)
same,normalized growth,"locus YJL166W, strain qcr8, stronger effect = lower value",0.825 (active)
same,normalized growth,"locus YJL168C, strain set2, stronger effect = lower value",0.952 (inactive)
same,normalized growth,"locus YJL187C, strain SWE1 (second series), stronger effect = lower value",0.99 (inactive)
same,normalized growth,"locus YJL187C, strain SWE1, stronger effect = lower value",0.901 (active)
same,normalized growth,"locus YJR043C, strain POL32, stronger effect = lower value",0.752 (active)
same,normalized growth,"locus YJR066W, strain TOR1, stronger effect = lower value",0.924 (inactive)
same,normalized growth,"locus YJR075W, strain HOC1, stronger effect = lower value",0.822 (active) and 0.894 (active)
